From PubChem BioAssay (Tox21)
Where “and” joins values, the source holds several entries; their conditions need not be identical. Equal values may be shown once. Results filed as inconclusive are left out. Calls of active or inactive are those of the source. Unless noted, the call rests on the fitted dose curve; in most records, active means well fitted curve in the direction sought with a large enough effect in the repeat runs; inconclusive means weak or mixed curves; inactive means no such curve, though single readings can be large; an effect the other way counts as inactive or inconclusive.

Legend:
[1] = qHTS assay to identify small molecule agonists of the hypoxia (HIF-1) signaling pathway - cell viability counter screen (AID 1224844; calls by dose curve; further: nearly all actives have a fitted effect of over 50% in size; further: potency means the concentration at half of the fitted maximal effect)
Procedure, shortened: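 Multiplexed with the HRE beta-lactamase assay, this viability read used CellTiter-Glo luminescence (30 min, RT) on HRE-bla ME-180 cells treated 17 hrs with compounds in 0.5% dialyzed FBS medium.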

[2] = qHTS assay to identify small molecule agonists of H2AX (AID 1224845; active means well fitted activation curve with a large enough effect in the signal ratio in the repeat runs, not every such curve was filed as active; the % refers to the signal ratio)
Procedure, shortened: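 Wild-type CHO-K1 cells, plated overnight, exposed 3hr at 37C to 15 concentrations (0.76% DMSO final). Lysed, then HTRF anti-pH2AX (S139) cryptate and anti-H2AX-d2 antibodies, 24 hr room temperature; 665/620 nm emission read.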

[3] = qHTS assay to identify small molecule agonists of the hypoxia (HIF-1) signaling pathway (AID 1224846; active means well fitted activation curve with a large enough effect in the signal ratio in the repeat runs, not every such curve was filed as active; the % refers to the signal ratio)
Procedure, shortened: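 Hypoxia-pathway activation was scored as increased beta-lactamase from an HRE-controlled reporter in ME-180 cells; plated at 2,000 cells per well with 0.5% dialyzed FBS, they were exposed 17 hrs to compounds and then given CCF4-AM.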

[4] = qHTS assay to identify small molecule agonists of H2AX - cell viability counter screen (AID 1224847; calls by dose curve; further: nearly all actives have a fitted effect of over 30% in size; further: potency means the concentration at half of the fitted maximal effect)
Procedure, shortened: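 CHO-K1 wt, 1000 cells/well, o/n 37C; cpds 15 conc, 3 h 37C, 0.76% DMSO; CellTiter-Glo, 30 min RT, luminescence.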

[5] = qHTS assay to identify small molecule antagonists of the estrogen related receptor (ERR) signaling pathway from Tox21 library (AID 1224848); further: nearly all actives have a fitted effect of over 50% in size; further: potency means the concentration at half of the fitted maximal effect
Procedure, shortened: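 ERR reporter cell line (from NTP) seeded 2,000 cells/well, rested 6 h at 37 C/5% CO2, then pin-dosed with compounds in DMSO. After 18 h at 37 C, ONE-Glo added; luminescence read after 30 min at room temperature.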

[6] = qHTS assay to identify small molecule agonists of the estrogen related receptor (ERR) signaling pathway from Tox21 library (AID 1224849; calls by dose curve; further: nearly all actives have a fitted effect of over 15% in size); conditions: ERR reporter cell line, ONE-Glo luciferase, 18 h
Procedure, shortened: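 Six hours post-seeding at 37 C/5% CO2, ERR cells receive DMSO-solubilised compounds; after 18 h at 37 C, ONE-Glo reagent is applied and luminescence recorded.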

[7] = qHTS RealTime-Glo MT Cell Viability Assay in HepG2 cells - 24 hour (AID 1224867); further: nearly all actives have a fitted effect of over 50% in size; further: potency means the concentration at half of the fitted maximal effect
Procedure, shortened: (§1)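 qHTS, HepG2, 600 cells/well, RealTime-Glo (NanoLuc + prosubstrate) added with cells; 5 h preincubation; DMSO compound addition; 37 C; luminescence at 0/8/16/24/32/40 h.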

[8] = qHTS RealTime-Glo MT Cell Viability Assay in HEK293 cells - 32 hour (AID 1224868); further: nearly all actives have a fitted effect of over 50% in size; further: potency means the concentration at half of the fitted maximal effect
Procedure, shortened: (§2)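 Assay medium contained NanoLuc luciferase plus cell-permeant prosubstrate, added with HEK293 cells at 600 cells/well. After 5 h at 37 C/5% CO2 compounds were added; plates stayed at 37 C for 40 h with serial luminescence reads.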

[9] = A CellTox Green Cytotoxicity Assay to monitor cytotoxicity in HEK293 cells - 0 hour (AID 1224869); further: nearly all actives have a fitted effect of over 50% in size
Procedure, shortened: (§3)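 Seeding of HEK293 cells together with cytotoxicity dye preceded a 5 h incubation at 37 C/5% CO2. Test compounds in DMSO were then added and fluorescence monitored across 40 h.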

[10] = qHTS RealTime-Glo MT Cell Viability Assay in HepG2 cells - 40 hour (AID 1224870); further: nearly all actives have a fitted effect of over 50% in size; further: potency means the concentration at half of the fitted maximal effect
Procedure, shortened: (§4)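 HepG2 cells (600/well) mixed with RealTime-Glo MT reagent, settled 5 h at 37 C/5% CO2 before compound addition. Nonlytic NanoLuc luminescence from viable-cell prosubstrate reduction read repeatedly during 40 h treatment at 37 C.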

[11] = A CellTox Green Cytotoxicity Assay to monitor cytotoxicity in HEK293 cells - 40 hour (AID 1224871); further: nearly all actives have a fitted effect of over 45% in size; further: potency means the concentration at half of the fitted maximal effect
Procedure, shortened: as §3

[12] = qHTS RealTime-Glo MT Cell Viability Assay in HEK293 cells - 16 hour (AID 1224872); further: nearly all actives have a fitted effect of over 50% in size; further: potency means the concentration at half of the fitted maximal effect
Procedure, shortened: as §2

[13] = qHTS RealTime-Glo MT Cell Viability Assay in HepG2 cells - 8 hour (AID 1224873); further: nearly all actives have a fitted effect of over 55% in size; further: potency means the concentration at half of the fitted maximal effect
Procedure, shortened: as §4

[14] = qHTS RealTime-Glo MT Cell Viability Assay in HEK293 cells - 40 hour (AID 1224874); conditions: RealTime-Glo luminescence; max response: active compounds read low; further: nearly all actives have a fitted effect of over 50% in size; further: potency means the concentration at half of the fitted maximal effect
Procedure, shortened: (§5)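 Tox21 screen in HEK293 using RealTime-Glo MT chemistry, with cells and reagent co-dispensed. Luminescence proportional to viable cell number was captured at intervals during 40 h compound exposure at 37 C.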

[15] = A CellTox Green Cytotoxicity Assay to monitor cytotoxicity in HEK293 cells - 24 hour (AID 1224875); further: nearly all actives have a fitted effect of over 45% in size
Procedure, shortened: as §3

[16] = A CellTox Green Cytotoxicity Assay to monitor cytotoxicity in HepG2 cells - 16 hour (AID 1224876); further: nearly all actives have a fitted effect of over 45% in size
Procedure, shortened: (§6)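 Nonlytic assay: viable cells exclude the dye, so fluorescence scales with cell death. HepG2 at 600 cells/well, compounds added after 5 h, signal read across 40 h.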

[17] = qHTS RealTime-Glo MT Cell Viability Assay in HepG2 cells - 32 hour (AID 1224877); further: nearly all actives have a fitted effect of over 55% in size; further: potency means the concentration at half of the fitted maximal effect
Procedure, shortened: as §1

[18] = A CellTox Green Cytotoxicity Assay to monitor cytotoxicity in HepG2 cells - 24 hour (AID 1224878); further: nearly all actives have a fitted effect of over 45% in size
Procedure, shortened: as §6

[19] = A CellTox Green Cytotoxicity Assay to monitor cytotoxicity in HepG2 cells - 40 hour (AID 1224879); further: nearly all actives have a fitted effect of over 40% in size; further: potency means the concentration at half of the fitted maximal effect
Procedure, shortened: as §6

[20] = qHTS RealTime-Glo MT Cell Viability Assay in HEK293 cells - 0 hour (AID 1224880)
Procedure, shortened: as §5
On the % scale 0 is the no-effect control and ±100 the full control effect.

O=C(Cl)OCCOCCOC(=O)Cl
inactive: Potency [1] | Potency [2] | outcome [3] | Potency [4] | Potency [5] | activity change, positive = activation ([6]; at 92.4 µM (top of the series)) 1.12% | Potency [7] | Potency [8] | Potency [9] | Potency [10] | Potency [11] | Potency [12] | Potency [13] | max response [14] 3.34% | Potency [15] | Potency [16] | Potency [17] | Potency [18] | Potency [19] | outcome [20]

C=CCOC(=O)C(C)(C)OC(=O)c1cc(-n2c(=O)cc(C(F)(F)F)n(C)c2=O)ccc1Cl
active: Potency [5] 26.8 µM | Potency [14] 21.5 µM
inactive: Potency [1] | Potency [2] | outcome [3] | Potency [4] | activity change, positive = activation ([6]; at 92.4 µM (top of the series)) -42.4% | Potency [7] | Potency [9] | Potency [10] | Potency [11] | Potency [13] | Potency [16] | Potency [17] | Potency [18] | Potency [19]

CCc1cnc(C2=NC(C)(C(C)C)C(=O)N2)c(C(=O)O)c1 (stereo not drawn)
inactive: Potency [1] | Potency [2] | outcome [3] | Potency [4] | Potency [7] | Potency [8] | Potency [9] | Potency [10] | Potency [11] | Potency [12] | Potency [13] | max response [14] 1.73% and 22.4% | Potency [15] | Potency [16] | Potency [17] | Potency [18] | Potency [19] | outcome [20]

CCC1(CCC(C)C)C(=O)NC(=O)NC1=O
inactive: Potency [1] | Potency [2] | outcome [3] | Potency [4] | Potency [7] | Potency [8] | Potency [9] | Potency [10] | Potency [11] | Potency [12] | Potency [13] | max response [14] -4.01% | Potency [15] | Potency [16] | Potency [17] | Potency [18] | Potency [19] | outcome [20]

CCCCNC(=O)OCC#CI
inactive: Potency [2] | outcome [3] | activity change, positive = activation ([6]; at 92.4 µM (top of the series)) -71.4% and -29.5% | Potency [9] | Potency [16]
active: Potency [1] 48.7 µM | Potency [4] 50.2 µM and 101 µM | Potency [5] 68.2 µM | Potency [7] 7.72 µM and 3.89 µM | Potency [8] 24.4 µM and 24.5 µM | Potency [10] 4.87 µM and 2.19 µM | Potency [11] 54.7 µM and 54.9 µM | Potency [12] 19.4 µM and 21.9 µM | Potency [13] 15.4 µM and 12.3 µM | Potency [14] 21.8 µM and 24.5 µM | Potency [17] 6.14 µM and 2.75 µM | Potency [19] 49 µM

O=C(Cc1ccccc1)OCCc1ccccc1
inactive: Potency [1] | Potency [2] | outcome [3] | Potency [4] | Potency [5] | activity change, positive = activation ([6]; at 92.4 µM (top of the series)) -0.535% | Potency [7] | Potency [9] | Potency [10] | Potency [11] | Potency [12] | Potency [13] | max response [14] 2.91% | Potency [15] | Potency [16] | Potency [17] | Potency [18] | Potency [19] | outcome [20]

O=S(=O)(c1ccccc1)c1ccccc1
inactive: Potency [1] | Potency [2] | outcome [3] | Potency [4] | Potency [5] | Potency [7] | Potency [8] | Potency [9] | Potency [10] | Potency [11] | Potency [12] | Potency [13] | max response [14] 1.49% | Potency [15] | Potency [16] | Potency [17] | Potency [18] | outcome [20]

O=C(O)c1cc(Cl)ccc1Cl
inactive: Potency [1] | Potency [2] | outcome [3] | Potency [4] | Potency [7] | Potency [8] | Potency [9] | Potency [10] | Potency [11] | Potency [12] | Potency [13] | max response [14] 8.52% | Potency [15] | Potency [16] | Potency [17] | Potency [18] | Potency [19] | outcome [20]

CCCCCl
inactive: Potency [1] | Potency [2] | outcome [3] | Potency [4] | Potency [5] | activity change, positive = activation ([6]; at 92.4 µM (top of the series)) -0.331% | Potency [7] | Potency [8] | Potency [9] | Potency [10] | Potency [11] | Potency [12] | Potency [13] | max response [14] 1.53% | Potency [16] | Potency [17] | Potency [18] | Potency [19] | outcome [20]

CCCC(C)(COC(N)=O)COC(=O)NC(C)C (stereo not drawn)
inactive: Potency [1] | Potency [2] | outcome [3] | Potency [4] | Potency [5] | activity change, positive = activation ([6]; at 42.5 µM (top of the series)) 0.487% | activity change, positive = activation ([6]; at 92.4 µM (top of the series)) -2.02% | Potency [7] | Potency [9] | Potency [10] | Potency [11] | Potency [12] | Potency [13] | max response [14] -11.3% and 0.58% | Potency [15] | Potency [16] | Potency [17] | Potency [18] | outcome [20]

C=CCOCC1CO1 (stereo not drawn)
inactive: Potency [1] | Potency [2] | outcome [3] | Potency [4] | Potency [5] | activity change, positive = activation ([6]; at 92.4 µM (top of the series)) -3.54% | Potency [7] | Potency [8] | Potency [9] | Potency [10] | Potency [11] | Potency [12] | Potency [13] | max response [14] -8.98% | Potency [15] | Potency [16] | Potency [17] | Potency [18] | outcome [20]

N#CC1(N=NC2(C#N)CCCCC2)CCCCC1
inactive: Potency [1] | Potency [2] | outcome [3] | Potency [4] | Potency [5] | activity change, positive = activation ([6]; at 92.4 µM (top of the series)) -5.87% | Potency [7] | Potency [8] | Potency [9] | Potency [10] | Potency [11] | Potency [12] | Potency [13] | max response [14] -7.83% | Potency [15] | Potency [16] | Potency [17] | Potency [18] | Potency [19] | outcome [20]

O=C(O)c1ccc(=O)[nH]c1
inactive: Potency [1] | Potency [2] | outcome [3] | Potency [4] | Potency [5] | activity change, positive = activation ([6]; at 42.5 µM (top of the series)) 5.02% | Potency [7] | Potency [8] | Potency [9] | Potency [10] | Potency [11] | Potency [12] | Potency [13] | max response [14] 5.8% | Potency [16] | Potency [17] | Potency [18] | Potency [19] | outcome [20]

CCC[N+](CCC)(CCC)CCC
inactive: Potency [1] | Potency [2] | outcome [3] | Potency [4] | Potency [5] | activity change, positive = activation ([6]; at 92.4 µM (top of the series)) -9.29% | Potency [7] | Potency [8] | Potency [9] | Potency [10] | Potency [11] | Potency [12] | Potency [13] | max response [14] 6.01% | Potency [15] | Potency [16] | Potency [17] | outcome [20]
